Assay [1] can be described thus: compounds binding Alexa647 anti-His antibody – biochemical, small-molecule microarray, 635 nm fluorescence, artefact control for SMM control protein annotation, primary screen (AID 1128).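 Further: score merges feature fluorescence with signal-to-noise for each printed compound spot.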 The following applies: higher = more signal.
The subject of assay [2] is Human papillomavirus type 1a E7 protein (residues 1-88). Nature of the assay: HPV1a E7 small-molecule binders, primary screen, biochemical, small-molecule microarray, residues 1-88, 635 nm (AID 1129). The conditions noted are these: small-molecule microarray binding, fluorescence 635 nm; higher = more signal.
Assay [3] concerns the target Focal adhesion kinase 1 (Homo sapiens) (UniProt Q05397). Kind of assay: PTK2 protein binding on printed compound slides – biochemical, small-molecule microarray, 635/667 nm fluorescence, BSA, DTT, primary screen (AID 1130).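 Further: composite of spot emission at 667 nm and signal to noise over triplicate slides.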 The conditions noted are these: 635 nm fluorescence, higher = more signal.
For assay [4], the system named is Fibrinogen (Alexa647-labelled). Kind of assay: Alexa647-fibrinogen binding to printed small molecules – biochemical, small-molecule microarray, 635/667 nm fluorescence, artefact control for SMM control-protein annotation, profiling panel (AID 1131).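 Further: z-score merges 667 nm fluorescence with per-spot signal-to-noise over triplicate slides.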 The following applies: fibrinogen-A647 binding fluorescence, higher = more signal.
The target in assay [5] is Follistatin (Homo sapiens) (UniProt P19883). Kind of assay: FST protein binding to printed compounds – biochemical, small-molecule microarray, 635/667 nm fluorescence, primary screen (AID 1132). The following applies: 635 nm fluorescence, higher = more signal.
Sequence of Follistatin (Homo sapiens) (P19883 whole entry, looked up): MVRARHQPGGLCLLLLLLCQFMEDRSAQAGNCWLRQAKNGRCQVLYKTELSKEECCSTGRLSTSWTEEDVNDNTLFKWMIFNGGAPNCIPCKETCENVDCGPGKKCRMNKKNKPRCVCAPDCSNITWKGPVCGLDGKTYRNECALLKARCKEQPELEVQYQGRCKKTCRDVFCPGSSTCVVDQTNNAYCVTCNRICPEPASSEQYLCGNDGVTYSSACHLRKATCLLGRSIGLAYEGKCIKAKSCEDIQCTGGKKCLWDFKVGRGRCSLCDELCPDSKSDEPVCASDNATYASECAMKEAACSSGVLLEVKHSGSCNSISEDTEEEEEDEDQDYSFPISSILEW
In assay [6] the target is Fibroblast growth factor 2 (Homo sapiens) (UniProt P09038). Kind of assay: basic fibroblast growth factor binding to printed compounds – biochemical, small-molecule microarray, 635/667 nm fluorescence, primary screen (AID 1133). The following applies: FGF2, fluorescence 635/667, higher = more signal.
Sequence of Fibroblast growth factor 2 (Homo sapiens) (P09038 whole entry, looked up): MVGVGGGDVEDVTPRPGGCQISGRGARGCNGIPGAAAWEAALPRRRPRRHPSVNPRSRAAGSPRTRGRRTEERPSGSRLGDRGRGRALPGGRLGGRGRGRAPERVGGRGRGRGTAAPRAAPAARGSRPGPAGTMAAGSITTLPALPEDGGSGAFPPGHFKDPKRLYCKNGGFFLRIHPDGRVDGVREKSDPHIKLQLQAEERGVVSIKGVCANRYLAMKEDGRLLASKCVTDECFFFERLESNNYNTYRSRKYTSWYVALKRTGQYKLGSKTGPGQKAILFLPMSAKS
Assay [7] is described as follows: JC-1 mitochondrial potential readout, lung cancer cells – cell-based, A549, JC-1 fluorescence, basal, 24 h, 100 nL, profiling panel (AID 1138).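 Further: A549 lung adenocarcinoma cells under basal conditions with no added stimulus; test concentration not given here.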 The conditions noted are these: higher = more signal.
For assay [8], the system named is Lefty1. Nature of the assay: Lefty1 protein binding to printed compounds – biochemical, small-molecule microarray, 635/667 nm fluorescence, primary screen (AID 1139). The conditions noted are these: fluorescence 635/667, higher = more signal.
Assay [9] deals with wheat germ agglutinin (Triticum aestivum), Alexa647-labelled. Nature of the assay: Alexa647-WGA lectin binding to printed small molecules – biochemical, small-molecule microarray, 635/667 nm fluorescence, artefact control for SMM control-protein annotation, profiling panel (AID 1140).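 Further: score merges 667 nm feature emission with signal to noise over triplicate slides.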 The conditions noted are these: WGA-A647 binding, 635 nm fluorescence, higher = more signal.
Assay [10] concerns the target Luciferin 4-monooxygenase (Photinus pyralis) (UniProt P08659). Nature of the assay: inhibition of purified Photinus pyralis luciferase – biochemical, luminescence, purified enzyme, 2006 set, primary screen (AID 1141).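 Further: cell-free assay with purified firefly luciferase at 100 ng per well in PBS; test concentration not given here.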 The following applies: purified firefly luciferase, SteadyGlo luminescence, 30 min; higher = more signal, called active from +8 up or from −8 down.
Assay [11] concerns Wnt5a (protein binding on small-molecule microarray). Kind of assay: small molecules binding Wnt5a protein – biophysical, small-molecule microarray, 635/667 nm fluorescence, primary screen (AID 1142).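 Further: fluorescence read at 667 nm with signal to noise per printed feature.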 The following applies: 635 nm fluorescence, higher = more signal.
Assay [12] can be described thus: ATP-based viability of Huh7 replicon cells – cell-based, CellTiter-Glo luminescence, basal, 48 h, cytotoxicity control for HCV replication inhibitor project, primary screen (AID 1143).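 Further: Huh7 hepatoma cells carrying a hepatitis C replication reporter with no stimulus; test concentration not given here.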 The following applies: higher = more signal, called active from +8 up or from −8 down. On the technique in general: Replicon systems follow genome replication, usually without infectious particles.

Assay [13] in a line: Pseudomonas biofilm growth suppression – PAO1 strain, BacTiter-Glo luminescence, LB-PBS, primary screen (AID 1144). The conditions noted are these: P. aeruginosa PAO1 biofilm, 12 h, higher = more signal.
Assay [14] in a line: basal CRE-LacZ reporter activity in PC12 – cell-based, unstimulated, primary screen (AID 1145). The conditions noted are these: no forskolin, luminescence, 4.5 h, higher = more signal, called active from +8 up or from −8 down.
Assay [15] in a line: forskolin-driven CRE-LacZ activity in PC12 – cell-based, CRE-LacZ reporter, forskolin-stimulated, primary screen (AID 1146).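 Further: PC12 cells with 6xCRE LacZ reporter stimulated by forskolin 10 µM; beta-galactosidase reporter signal reflecting CREB driven transcription.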 The following applies: luminescence, 4.5 h, higher = more signal, called active from +8 up or from −8 down.
Assay [16] deals with Streptavidin (Streptomyces avidinii) (UniProt P22629). Nature of the assay: compounds binding control protein streptavidin – biophysical, small-molecule microarray, 635/667 nm fluorescence, artefact control for SMM compound annotation, primary screen (AID 1147).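 Further: signal reflects streptavidin binding to arrayed compounds as a control protein.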 The following applies: higher = more signal.
Sequence of Streptavidin (Streptomyces avidinii) (P22629 whole entry, looked up): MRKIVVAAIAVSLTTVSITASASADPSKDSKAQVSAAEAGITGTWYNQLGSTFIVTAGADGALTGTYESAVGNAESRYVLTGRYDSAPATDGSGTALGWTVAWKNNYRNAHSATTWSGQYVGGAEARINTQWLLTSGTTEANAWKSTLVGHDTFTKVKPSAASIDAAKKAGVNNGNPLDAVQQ
A short description of assay [17]: probe aInhba binding on compound microarray – biochemical, small-molecule microarray, 635/667 nm fluorescence, primary screen (AID 1148).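 Further: score merges 667nm spot fluorescence with signal-to-noise for antibody binding to printed compounds.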 The following applies: higher = more signal.
Assay [18] has as its target Torsin-1A (Homo sapiens) (UniProt O14656). Kind of assay: TOR1A wild-type binding on microarray – cell lysate, small-molecule microarray, lysate, 635/667 nm, primary screen (AID 1149). The following applies: COS7 hTOR1A-WT lysate, 635 nm fluorescence, higher = more signal.
Assay [19] shares this target. Nature of the assay: torsin A mutant lysate binding on microarrays – cell lysate, small-molecule microarray, COS7 lysate, 635/667 nm fluorescence, primary screen (AID 1150).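 Further: score pools 667 nm emission and signal to noise measuring lysate protein binding.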 The following applies: COS7 hTOR1A mutant lysate, 635 nm fluorescence, higher = more signal.
The test system of assay [20] is Sonic hedgehog protein (Shh). Nature of the assay: Sonic hedgehog microarray binding compounds – biochemical, small-molecule microarray, 635/667 nm fluorescence, primary screen (AID 1151).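 Further: Shh protein binding to compounds spotted on small-molecule microarray slides; score combines spot fluorescence intensity with signal-to-noise across triplicate slides.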 The following applies: 635 nm fluorescence, higher = more signal.

SMILES strings stand for the structures. The source made the active and inactive calls. Unless noted, how the calls were made is not given here.

Sequence of Luciferin 4-monooxygenase (Photinus pyralis) (P08659 whole entry, looked up): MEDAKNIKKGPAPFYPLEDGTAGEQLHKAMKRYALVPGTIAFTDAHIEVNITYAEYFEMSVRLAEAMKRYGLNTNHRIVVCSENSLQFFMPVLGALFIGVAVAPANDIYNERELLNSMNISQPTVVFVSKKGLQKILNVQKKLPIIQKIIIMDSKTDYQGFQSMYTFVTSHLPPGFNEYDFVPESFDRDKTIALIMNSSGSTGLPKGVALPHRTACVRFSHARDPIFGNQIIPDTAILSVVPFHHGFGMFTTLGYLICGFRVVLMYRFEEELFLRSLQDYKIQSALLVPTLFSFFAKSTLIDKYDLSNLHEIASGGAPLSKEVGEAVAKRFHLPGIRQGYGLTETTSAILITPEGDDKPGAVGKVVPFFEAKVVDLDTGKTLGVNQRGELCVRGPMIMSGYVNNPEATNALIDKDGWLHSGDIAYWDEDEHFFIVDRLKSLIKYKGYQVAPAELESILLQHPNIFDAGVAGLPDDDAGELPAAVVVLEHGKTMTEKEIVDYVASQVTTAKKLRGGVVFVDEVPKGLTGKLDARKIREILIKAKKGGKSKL
Sequence of Torsin-1A (Homo sapiens) (O14656 whole entry, looked up): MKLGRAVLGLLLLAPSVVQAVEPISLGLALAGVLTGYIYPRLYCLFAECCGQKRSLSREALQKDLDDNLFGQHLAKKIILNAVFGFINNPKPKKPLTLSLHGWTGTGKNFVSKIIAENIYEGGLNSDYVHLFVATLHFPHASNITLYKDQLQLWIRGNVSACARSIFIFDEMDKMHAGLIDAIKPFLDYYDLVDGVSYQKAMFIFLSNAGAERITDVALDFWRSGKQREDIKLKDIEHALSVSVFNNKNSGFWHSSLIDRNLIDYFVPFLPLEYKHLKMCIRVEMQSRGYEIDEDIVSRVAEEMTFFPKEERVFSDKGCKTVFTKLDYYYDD
Sequence of Focal adhesion kinase 1 (Homo sapiens) (Q05397 whole entry, looked up): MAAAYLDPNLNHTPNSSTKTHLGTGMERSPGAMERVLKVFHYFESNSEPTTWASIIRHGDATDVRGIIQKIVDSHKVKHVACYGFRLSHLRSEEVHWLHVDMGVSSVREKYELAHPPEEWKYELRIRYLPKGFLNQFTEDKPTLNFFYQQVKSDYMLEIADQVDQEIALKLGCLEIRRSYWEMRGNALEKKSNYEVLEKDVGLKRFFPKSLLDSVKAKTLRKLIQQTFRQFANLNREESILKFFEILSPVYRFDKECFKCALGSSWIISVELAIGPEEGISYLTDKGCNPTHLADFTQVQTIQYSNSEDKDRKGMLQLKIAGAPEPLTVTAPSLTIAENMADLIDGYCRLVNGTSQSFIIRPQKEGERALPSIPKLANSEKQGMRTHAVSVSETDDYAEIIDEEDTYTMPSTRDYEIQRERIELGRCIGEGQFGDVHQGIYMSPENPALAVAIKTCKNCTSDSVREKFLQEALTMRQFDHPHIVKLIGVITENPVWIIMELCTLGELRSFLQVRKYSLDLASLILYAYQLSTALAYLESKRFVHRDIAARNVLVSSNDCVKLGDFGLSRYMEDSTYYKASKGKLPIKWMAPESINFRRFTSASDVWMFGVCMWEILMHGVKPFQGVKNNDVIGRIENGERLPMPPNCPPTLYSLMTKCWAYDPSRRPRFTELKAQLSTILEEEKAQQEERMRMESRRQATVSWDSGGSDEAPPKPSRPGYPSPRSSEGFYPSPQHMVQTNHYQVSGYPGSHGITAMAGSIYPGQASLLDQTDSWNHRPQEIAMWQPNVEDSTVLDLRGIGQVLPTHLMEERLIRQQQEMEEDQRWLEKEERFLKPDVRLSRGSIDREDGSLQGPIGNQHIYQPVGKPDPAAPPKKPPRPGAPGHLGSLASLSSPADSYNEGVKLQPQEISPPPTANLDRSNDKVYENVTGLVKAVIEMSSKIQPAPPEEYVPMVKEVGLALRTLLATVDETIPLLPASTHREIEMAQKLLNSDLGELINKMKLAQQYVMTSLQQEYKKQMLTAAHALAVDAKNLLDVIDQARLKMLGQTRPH

Take `COCCOC(=O)N1C(=O)[C@@]2(c3ccccc31)[C@H](C(=O)N1CCN(c3ncccn3)CC1)[C@H]1C(=O)O[C@H](c3ccccc3)[C@H](c3ccccc3)N1[C@@H]2c1ccc(OCCO)cc1`: the composite z-score in [1] came out at 2.77; in assay [2], 1.21; in assay [3], 2.12; in assay [4], 0.967; in assay [5], 1.23; in [6] it was 0.891. For the same compound, the composite z-score in assay [8] was determined as 0.612; in [9] it was 0.965; in assay [11], 0.561; in assay [16] it was 1.19; in [17], 0.336; in assay [18], 0.281. For the same compound, the composite z-score stood at 0.59 in assay [19] and 1.82 in assay [20]. The z-score in assay [7] was -0.587; in [10], -1.3 (inactive); in [12], -1.12 (inactive); in assay [13], -0.236 (inactive); in assay [14], 1.3 (inactive); in [15], -0.599 (inactive).
As for `CN(C)CCCNC(=O)[C@@]1(C)c2ccccc2C(=O)N(Cc2cc(C(F)(F)F)cc(C(F)(F)F)c2)[C@H]1c1ccc(CO)cc1`, the composite z-score in assay [1] was -0.216; in [2] it was -0.446; in assay [3] it was -0.24; in [4] it was -2.28; in [5] it was -0.775; in [6] it was -0.762. Besides, the composite z-score in assay [8] is -1.03; in assay [9] it was -0.973; in assay [11], -0.284; in [16], -0.95; in [17] it was 0.0275; in assay [18], -0.639. The composite z-score in assay [19] was -0.774; in assay [20] it was -0.584. Also, the z-score is -0.0872 in assay [7]; 0.386 (inactive) in assay [10]; -4.27 (inactive) in [12]; -0.391 (inactive) in assay [13]; 0.234 (inactive) in assay [14]; -0.227 (inactive) in assay [15].
In the case of `C[C@H]1C2=C3C(CC[C@H]4C(OCc5ccc(F)cc5C(F)(F)F)OC[C@](C)([C@@H]34)N(C(=O)OC(C)(C)C)C2)C(CO)C1CO` (stereo not given in full), the composite z-score in assay [1] is 0.0803; in assay [2], 1.12; in assay [3], 0.882; in [4] it was 0.944; in assay [5], 0.578; in assay [6], -1.89. In addition, the composite z-score was -0.781 in [8]; 0.608 in assay [9]; 0.24 in assay [11]; 1.38 in assay [16]; -0.0214 in assay [17]; 0.28 in assay [18]. The composite z-score is 0.222 in assay [19] and -1.38 in assay [20]. In addition, the z-score in assay [7] was 1.31; in [10], 0.608 (inactive); in assay [12] it was -2.85 (inactive); in [13], 0.36 (inactive); in [14] it was 0.779 (inactive); in assay [15] it was 0.677 (inactive).
Consider `COC(=O)Cn1c(C(=O)N2CCCC2)cc2c1C[C@H]1CN(C(=O)c3ccccc3)[C@@](Cc3ccc(F)cc3)(C(=O)OC)[C@@H]21`, for which the composite z-score is 0.712 in assay [1]; -0.25 in assay [2]; 0.386 in [3]; -0.288 in assay [4]; 0.237 in [5]; -0.438 in assay [6]. Moreover, the composite z-score was -0.3 in [8]; 0.647 in [9]; -0.164 in assay [11]; 1.59 in assay [16]; -0.123 in assay [17]; 0.895 in assay [18]. Also, the composite z-score is -0.137 in assay [19] and -0.271 in [20]. Besides, the z-score is 1.39 in [7]; 1.22 (inactive) in assay [10]; -1.83 (inactive) in [12]; -0.288 (inactive) in assay [13]; -0.182 (inactive) in [14]; 0.105 (inactive) in [15].
With `COc1cc(OC)c(C(O)C2C=CC3C(=O)N(c4ccccc4)C(=O)C3N2Nc2ccc(C#N)cc2)cc1Br` (stereo not given), the composite z-score in [1] worked out at 1.36; in assay [2], 1.02; in [3], 0.707; in assay [4], 0.674; in [5], 1.22; in [6], 0.217. Besides, the composite z-score in assay [8] is -0.129; in [9] it was 1.13; in [11] it was 0.507; in assay [16] it was 1.9; in assay [17] it was 0.451; in [18] it was 0.367. Further, the composite z-score in assay [19] is 0.99; in assay [20], -0.186. The z-score is 0.658 in [7]; 0.289 (inactive) in [10]; 0.411 (inactive) in assay [12]; -0.245 (inactive) in [13]; 2.17 (inactive) in assay [14]; -0.475 (inactive) in [15].

The values above are taken from PubChem BioAssay.
